Only some compounds are listed: those with a hit (about 6.7% of all), similar ones and a draw of the others.
C diff HTS – blocks growth of Clostridium difficile; Clostridium difficile clinical isolate growth, OD600, 24 h; active compounds read low; growth activity, negative = inhibition, % at 16 µg/mL (by protocol); 0.25% of 86,000 active; AID 1259249;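 active = mean growth activity at or below -80% and every replicate also at or below -80%; inconclusive = mean at or below -80% but some replicate above -80%; inactive = mean growth activity above -80%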
Pf Dd2 inh – blocks growth of Plasmodium falciparum Dd2 parasites; P. falciparum Dd2 growth, SYBR Green, 72 h; active compounds read low; activity change, % at 10 µM; 2.3% of 94,000 active; in the data active = activity change below about -80%; inconclusive = no clear call, values can overlap the other calls
T cruzi growth-1 – T. cruzi proliferation inhibition; 5.9% of 77,000 active; T. cruzi beta-gal in NIH3T3, GalScreen luminescence, 90 h; inhibition, % at 8.34 µM; AID 624255;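 active = mean inhibition above about 93%, with at least 55% of replicates each passing it, limit read from the data, passing the limit was not always enough; inconclusive = only one of those two conditions holds; inactive = neither condition holds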
T cruzi growth-2 – blocks T. cruzi growth in NIH3T3 host cells. shares compounds with T cruzi growth-1. T. cruzi beta-gal in NIH3T3, GalScreen luminescence, 90 h. inhibition, % at 8.35 µM. 72% of 5,600 active;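 active = mean replicate inhibition above about 95% and at least 55% of replicates individually reaching it, limit read from the data; inconclusive = only one of the two criteria is met; inactive = neither criterion is met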
T cruzi growth-3 – Trypanosoma cruzi proliferation inhibition; T. cruzi beta-gal in NIH3T3, GalScreen luminescence, 90 h; shares compounds with T cruzi growth-1; 21% of 5,600 active; inhibition, % at 2.09 µM;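 active = mean inhibition above about 95%, with at least 55% of replicates also reaching it, limit read from the data; inconclusive = meets just one of the two conditions; inactive = meets neither condition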
3T3 cytotox – cytotoxicity in mouse NIH/3T3 fibroblasts; shares compounds with T cruzi growth-1; NIH/3T3 viability, CellTiter-Glo ATP luminescence, 90 h; cytotoxicity (signal decrease), % at 8.35 µM; 14% of 5,600 active;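 active = mean signal decrease across replicates above about 35% based on untreated-well scatter, with enough replicates individually passing, limit read from the data; inconclusive = no rule stated though some were filed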
NIH3T3 tox 2 – cytotoxicity in mouse NIH/3T3 fibroblasts. shares compounds with T cruzi growth-1. inhibition, % at 24.9 µM. NIH/3T3 viability, CellTiter-Glo ATP luminescence, 90 h. 56% of 5,600 active;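 active = mean loss of cell viability signal at or above a set limit, and enough replicates individually reaching it; inconclusive = meets only the mean limit or only the replicate share; inactive = meets neither condition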
Each line names hits and unclear results; the compound was inactive in the other large screens (follow-up assays come after a bar, where shown); ! = repeats disagree.

COc1ccc(C#Cc2cnc3c(c2)C(=O)N([C@@H](C)CO)C[C@@H](C)[C@H](CN(C)C(C)=O)O3)cc1	none
O=C(N[C@H]1C=C[C@@H](CC(=O)N2CCc3ccccc3C2)O[C@H]1CO)C1CCOCC1	none (no result: T cruzi growth-1)
C[C@H]1CN([C@@H](C)CO)S(=O)(=O)c2ccc(Br)cc2O[C@@H]1CN(C)C(=O)C1CCCCC1	T cruzi growth-1 102.6 | T cruzi growth-2 inactive | T cruzi growth-3 inactive | 3T3 cytotox inactive | NIH3T3 tox 2 41.7
C[C@H]1CN([C@@H](C)CO)C(=O)Cc2cc(NC(=O)Cc3ccccc3)ccc2O[C@H]1CN(C)Cc1ccc(-c2ccccc2)cc1	none
C[C@@H]1CCCCO[C@@H](CN(C)C(=O)c2ccncc2)[C@@H](C)CN([C@H](C)CO)C(=O)c2cc(NS(=O)(=O)c3ccc(F)cc3)ccc2O1	none (no result: C diff HTS)
CCS(=O)(=O)N1CCCCN2[C@H](CO)[C@@H](c3ccc(-c4ccccc4)cc3)[C@@H]2C1	none
C/C=C/c1cnc2c(c1)C(=O)N([C@@H](C)CO)C[C@H](C)[C@@H](CN(C)S(=O)(=O)c1ccc(OC)cc1)O2	none
C[C@@H]1CN([C@@H](C)CO)C(=O)CCCn2cc(nn2)CO[C@H]1CN(C)C(=O)C1CC1	T cruzi growth-1 inconclusive | T cruzi growth-2 inactive | T cruzi growth-3 inactive | 3T3 cytotox inactive | NIH3T3 tox 2 inactive
COc1ccc(S(=O)(=O)N(C)C[C@H]2OCCCC[C@@H](C)Oc3ccc(NS(=O)(=O)c4ccc(Cl)cc4)cc3C(=O)N([C@H](C)CO)C[C@@H]2C)cc1	none (no result: T cruzi growth-1)
C[C@@H]1CN([C@H](C)CO)S(=O)(=O)c2ccc(C#Cc3ccncc3)cc2O[C@@H]1CN(C)C(=O)C1CCC1	none
Cc1ccc(S(=O)(=O)N(C)C[C@@H]2Oc3ncc(C#Cc4cccc(F)c4)cc3C(=O)N([C@H](C)CO)C[C@@H]2C)cc1	T cruzi growth-1 121 | T cruzi growth-2 99 | T cruzi growth-3 inactive | 3T3 cytotox inconclusive | NIH3T3 tox 2 52
COc1ccc(NC(=O)N2CCCCN3[C@H](C2)[C@H](c2ccc(C#CCC(C)C)cc2)[C@@H]3CO)cc1	T cruzi growth-1 118 | T cruzi growth-2 inactive | T cruzi growth-3 inactive | 3T3 cytotox inactive | NIH3T3 tox 2 100
CNC(=O)C[C@@H]1CC[C@H]2[C@H](COc3ccc(NC(=O)NC4CCCC4)cc3C(=O)N2C)O1	none
OC[C@@H]1[C@@H](c2ccc(-c3ccc(F)cc3)cc2)[C@H]2CN(Cc3cccnc3)CCCCN12	T cruzi growth-1 112.9 | T cruzi growth-2 inactive | T cruzi growth-3 inactive | 3T3 cytotox inactive | NIH3T3 tox 2 102.3
COc1ccc(S(=O)(=O)N(C)C[C@@H]2Oc3ncc(C#Cc4ccc(OC)c(OC)c4)cc3C(=O)N([C@H](C)CO)C[C@@H]2C)cc1	none
C[C@H]1CN([C@@H](C)CO)C(=O)c2cc(C#CC3CCCC3)cnc2O[C@@H]1CN(C)S(=O)(=O)c1cccc(F)c1	T cruzi growth-1 120 | T cruzi growth-2 105 | T cruzi growth-3 inactive | 3T3 cytotox inactive | NIH3T3 tox 2 83
C[C@H](CO)N1C[C@H](C)[C@@H](CN(C)C(=O)c2ccc(F)cc2)Oc2cc(-c3cccc(C#N)c3)ccc2S1(=O)=O	none
C[C@H](CO)N1C[C@H](C)[C@@H](CN(C)Cc2ccc(Cl)c(Cl)c2)OCCCC[C@H](C)Oc2ccc(NS(=O)(=O)c3ccc(Cl)cc3)cc2C1=O	none
CC(C)NC(=O)Nc1ccc2c(c1)C(=O)N(C)[C@H]1CC[C@@H](CC(=O)NC3CCCCC3)O[C@H]1CO2	none
C[C@@H]1CN([C@@H](C)CO)S(=O)(=O)c2ccc(C#Cc3ccccc3)cc2O[C@H]1CN(C)S(=O)(=O)c1cn(C)cn1	none
O=C(C[C@@H]1CC[C@@H]2[C@H](COC[C@H](O)CN2S(=O)(=O)c2cccc(Cl)c2)O1)NC1Cc2ccccc2C1	none
CCS(=O)(=O)N1CCCCN2[C@@H](CO)[C@@H](c3ccc(-c4ccccc4C)cc3)[C@@H]2C1	T cruzi growth-1 inconclusive | T cruzi growth-2 97 | T cruzi growth-3 inactive | 3T3 cytotox inconclusive | NIH3T3 tox 2 79
O=C(O)C[C@H]1C[C@@H]2c3cc(NC(=O)CC4CC4)ccc3O[C@@H]2[C@@H](CO)O1	none
O=C(C[C@H]1CC[C@@H]2[C@H](COC[C@@H](O)CN2S(=O)(=O)c2ccccc2)O1)Nc1ccc(-c2ccccc2)cc1	none (no result: C diff HTS)
C[C@H]1CN([C@@H](C)CO)C(=O)Cc2cc(NC(=O)Cn3cnnn3)ccc2O[C@H]1CN(C)CC1CCCCC1	none
OC[C@@H]1[C@H](c2ccc(-c3cccc(F)c3)cc2)[C@@H]2CN(Cc3cncnc3)CCCCN12	T cruzi growth-1 123 | T cruzi growth-2 102 | T cruzi growth-3 inactive | 3T3 cytotox inactive | NIH3T3 tox 2 inactive
CN1C(=O)c2cc(NC(=O)c3ccc(F)cc3)ccc2OC[C@H]2O[C@@H](CC(=O)N3CCOCC3)CC[C@@H]21	none
C[C@H](CO)N1C[C@H](C)[C@@H](CN(C)CC2CC2)Oc2ccc(NS(C)(=O)=O)cc2CC1=O	none
CC(C)CC#Cc1ccc2c(c1)O[C@H](CN(C)C(=O)Cc1ccncc1)[C@H](C)CN([C@@H](C)CO)S2(=O)=O	T cruzi growth-1 101 | T cruzi growth-2 101 | T cruzi growth-3 inactive | 3T3 cytotox inactive | NIH3T3 tox 2 inactive
CCC(=O)N(C)C[C@H]1Oc2cc(C3=CCCCC3)ccc2S(=O)(=O)N([C@H](C)CO)C[C@@H]1C	none (no result: C diff HTS)
O=C(C[C@@H]1CC[C@@H]2[C@H](COC[C@H](O)CN2C(=O)Nc2ccc(Cl)c(Cl)c2)O1)NCc1ccccc1	none (no result: C diff HTS)
CCS(=O)(=O)N1CCCCN2[C@H](CO)[C@@H](c3ccc(-c4ccccc4C)cc3)[C@H]2C1	none
C[C@H]1CCCCO[C@@H](CN(C)Cc2ccncc2)[C@@H](C)CN([C@@H](C)CO)C(=O)c2cc(NS(=O)(=O)c3cccs3)ccc2O1	none
CN1C(=O)c2cc(NC(=O)Nc3ccc(F)cc3)ccc2OC[C@H]2O[C@@H](CC(=O)NC3CCC3)CC[C@H]21	none
C[C@H]1CN([C@@H](C)CO)C(=O)c2cc(C3=CCCC3)cnc2O[C@H]1CN(C)Cc1cccc(F)c1	none
OC[C@@H]1[C@H](c2ccc(-c3cccc(F)c3)cc2)[C@H]2CN(Cc3cncnc3)CCCCN12	T cruzi growth-1 96 | T cruzi growth-2 inactive | T cruzi growth-3 inactive | 3T3 cytotox inactive | NIH3T3 tox 2 102

Bioassay records as filed in PubChem BioAssay.
